The target of assay [1] is Nuclear receptor subfamily 1 group I member 2 (Rattus norvegicus) (UniProt Q9R1A7). Description: Rat pregnane X receptor (rPXR) activation by small molecules, qHTS assay (AID 1346983). Also: % is scaled to controls: 0 for no effect and ±100 for the full control effect; nearly all actives have a fitted effect of over 20% in size. The following applies: rPXR luciferase reporter cells, One-Glo luminescence, 24 h; max activation: hits give high values. The method in brief: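 Luminescent readout (One-Glo luciferase, 30 min room temperature) followed 24 hr compound treatment at 37 C of rPXR cells plated 2,000 per well and preincubated 5hr; qHTS format with compounds delivered in DMSO.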
Sequence of Nuclear receptor subfamily 1 group I member 2 (Rattus norvegicus) (Q9R1A7 whole entry, looked up): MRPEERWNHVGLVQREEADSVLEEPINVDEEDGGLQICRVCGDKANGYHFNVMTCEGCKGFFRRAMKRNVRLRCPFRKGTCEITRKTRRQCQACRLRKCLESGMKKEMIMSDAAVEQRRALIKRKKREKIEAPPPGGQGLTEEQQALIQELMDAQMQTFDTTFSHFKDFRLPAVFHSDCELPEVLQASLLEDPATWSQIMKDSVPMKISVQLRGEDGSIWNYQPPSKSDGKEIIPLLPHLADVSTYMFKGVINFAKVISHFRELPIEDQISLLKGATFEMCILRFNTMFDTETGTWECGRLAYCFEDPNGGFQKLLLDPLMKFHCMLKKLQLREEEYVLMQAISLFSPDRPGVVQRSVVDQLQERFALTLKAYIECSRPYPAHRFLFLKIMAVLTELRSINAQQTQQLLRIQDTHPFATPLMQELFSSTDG

For assay [2], the target named is Nuclear receptor subfamily 1 group I member 2 (Homo sapiens) (UniProt O75469). Description: Human pregnane X receptor (PXR) activation by small molecules, qHTS assay (AID 1346985). Also: nearly all actives have a fitted effect of over 40% in size. Also: potency is read from the fitted curve at half-maximal effect. As to activation: % is scaled to controls: 0 for no effect and ±100 for the full control effect. The method in brief:
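DPX-2 cells (HepG2 co-transfected with a PXR response element and a CYP3A4-promoter luciferase construct) were seeded at 2,000 per well, rested 5 hr at 37C, then exposed to DMSO-dissolved compounds for 24 hr. Activation was read as luciferase luminescence.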

Assay [3] addresses Voltage-gated inwardly rectifying potassium channel KCNH2 (Homo sapiens) (UniProt Q12809). Description: Human Ether-a-go-go-Related Gene (hERG) channel small molecule antagonists: fluorescence cell-based qHTS assay (AID 1671200). Also: potency is read from the fitted curve at half-maximal effect; nearly all actives have a fitted effect of over 50% in size. Summed up:
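First, 1000 cells per well are seeded and cultured overnight at 37 C. Next, FluxOR II dye is loaded for 1 h at room temperature, protected from light. After 10 more minutes, stimulus is added and fluorescence is read.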
For orientation: The hERG channel carries a current that helps repolarise heart muscle cells.

Assay [4] addresses Cytochrome P450 2D6 (Homo sapiens) (UniProt P10635). Description: Cytochrome P450 Family 2 Subfamily D Member 6 (CYP2D6) small molecule antagonists: luciferase reporter qHTS assay (AID 1671196). Also: potency is read from the fitted curve at half-maximal effect; nearly all actives have a fitted effect of over 50% in size. The method in brief:
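Cell-free P450-Glo system: CYP2D6 with proluciferin substrate was pre-incubated with compound for 10 min, then reacted with NADPH regeneration for 1 h at room temperature. Luciferin product was detected after 20 min, and data were reported as relative luminescence units.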
(In general: Reporter assays use an easily measured gene product as a stand-in for the process of interest.)

Assay [5] concerns the target Cytochrome P450 2C19 (Homo sapiens) (UniProt P33261). Description: Cytochrome P450 Family 2 Subfamily C Member 19 (CYP2C19) small molecule antagonists: luciferase reporter qHTS assay (AID 1671197). Also: potency is read from the fitted curve at half-maximal effect; nearly all actives have a fitted effect of over 65% in size. Summed up: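 P450-Glo CYP2C19 system: enzyme-substrate mix with compound 10 min at room temperature, then NADPH regeneration solution, 1 h at 37C. Proluciferin-to-luciferin conversion detected by luminescence after 20 min with detection reagent; ketoconazole as positive control.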

Assay [6] has as its target Cytochrome P450 2C9 (Homo sapiens) (UniProt P11712). Description: Cytochrome P450 Family 2 Subfamily C Member 9 (CYP2C9) small molecule antagonists: luciferase reporter qHTS assay (AID 1671198). Also: potency is read from the fitted curve at half-maximal effect; nearly all actives have a fitted effect of over 50% in size. The method in brief:
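Enzyme-substrate mix preincubated with compound 10 min at room temperature; reaction started with NADPH regeneration solution, 1 h 37C. Luminescent luciferin product read after 20 min detection reagent.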

The target in assay [7] is Cytochrome P450 1A2 (Homo sapiens) (UniProt P05177). Description: Cytochrome P450 Family 1 Subfamily A Member 2 (CYP1A2) small molecule antagonists: luciferase reporter qHTS assay (AID 1671199). Also: potency is read from the fitted curve at half-maximal effect; nearly all actives have a fitted effect of over 50% in size. Summed up:
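P450-Glo CYP1A2 enzyme–proluciferin substrate mix with compound 10 min at room temperature, then NADPH regeneration 1 h at room temperature. Luciferin detection reagent added, luminescence read after 20 min; furafylline positive control.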

Assay [8] concerns the target Cytochrome P450 3A4 (Homo sapiens) (UniProt P08684). Description: Cytochrome P450 Family 3 Subfamily A Member 4 (CYP3A4) small molecule antagonists: luciferase reporter qHTS assay (AID 1671201). Summed up: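 Enzyme and proluciferin substrate are mixed with test chemicals for 10 min, then NADPH regeneration system drives turnover for 1 h at room temperature. A detection reagent halts the reaction; luminescence after 20 min gives relative activity.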

For assay [9], the target named is Nuclear receptor subfamily 1 group I member 2 (Homo sapiens) (UniProt O75469). Description: CYP3A4 induction through human pregnane X receptor (PXR) by small molecules, qHTS assay (AID 1346984). Also: % is scaled to controls: 0 for no effect and ±100 for the full control effect; nearly all actives have a fitted effect of over 40% in size. The method in brief:
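DPX-2 HepG2 cells carrying a PXR response element and CYP3A4-promoter luciferase construct, treated with compounds 24 hr at 37C. Then P450-Glo CYP3A4 Luciferin-IPA substrate (3uM final) for 3 hr at 37C, One-Glo added, luminescence read.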
(qHTS replaces the single test concentration by a dilution series.)

The record followed here is PubChem BioAssay (Tox21).

Values joined by “and” are separate entries in the source; they are usually repeats but may differ in a detail not shown here. Equal values may be shown once. Inconclusive results are not listed. A number with no mark means an inactive call. Active and inactive are the calls of the source. Calls follow the shape of the dose curve; as a rule, active = well fitted curve in the direction sought with a large enough effect in the repeat runs; inconclusive = weak or mixed curves; inactive = no such curve, though single readings can be large; an effect the other way counts as inactive or inconclusive.

Sequence of Cytochrome P450 3A4 (Homo sapiens) (P08684 whole entry, looked up): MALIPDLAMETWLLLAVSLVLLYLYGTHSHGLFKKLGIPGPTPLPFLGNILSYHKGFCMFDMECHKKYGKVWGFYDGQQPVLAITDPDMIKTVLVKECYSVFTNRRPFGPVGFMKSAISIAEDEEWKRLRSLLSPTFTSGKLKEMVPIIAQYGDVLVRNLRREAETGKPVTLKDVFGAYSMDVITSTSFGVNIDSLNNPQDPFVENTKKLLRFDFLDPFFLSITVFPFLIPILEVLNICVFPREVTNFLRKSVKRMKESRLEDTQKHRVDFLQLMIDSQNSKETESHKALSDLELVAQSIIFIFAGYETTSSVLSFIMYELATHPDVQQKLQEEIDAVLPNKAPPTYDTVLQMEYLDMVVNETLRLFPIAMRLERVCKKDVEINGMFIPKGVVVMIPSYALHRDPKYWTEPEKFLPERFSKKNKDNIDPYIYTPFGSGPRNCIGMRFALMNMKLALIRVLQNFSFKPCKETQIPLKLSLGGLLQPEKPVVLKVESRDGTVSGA
Sequence of Cytochrome P450 1A2 (Homo sapiens) (P05177 whole entry, looked up): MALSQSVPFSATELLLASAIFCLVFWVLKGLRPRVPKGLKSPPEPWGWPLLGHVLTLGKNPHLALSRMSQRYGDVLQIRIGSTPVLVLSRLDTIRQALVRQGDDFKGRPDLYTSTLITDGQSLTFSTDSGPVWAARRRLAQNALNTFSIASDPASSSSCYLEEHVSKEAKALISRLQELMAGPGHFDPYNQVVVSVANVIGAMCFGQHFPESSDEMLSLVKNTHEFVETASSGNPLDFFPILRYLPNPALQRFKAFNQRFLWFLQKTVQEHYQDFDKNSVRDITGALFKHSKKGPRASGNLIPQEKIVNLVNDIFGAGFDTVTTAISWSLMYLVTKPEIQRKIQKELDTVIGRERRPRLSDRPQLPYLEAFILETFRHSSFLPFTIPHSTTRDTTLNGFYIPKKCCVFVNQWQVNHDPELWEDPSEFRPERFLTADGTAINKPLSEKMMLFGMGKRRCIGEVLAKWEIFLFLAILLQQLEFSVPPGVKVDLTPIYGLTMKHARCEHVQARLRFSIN
Sequence of Voltage-gated inwardly rectifying potassium channel KCNH2 (Homo sapiens) (Q12809 whole entry, looked up): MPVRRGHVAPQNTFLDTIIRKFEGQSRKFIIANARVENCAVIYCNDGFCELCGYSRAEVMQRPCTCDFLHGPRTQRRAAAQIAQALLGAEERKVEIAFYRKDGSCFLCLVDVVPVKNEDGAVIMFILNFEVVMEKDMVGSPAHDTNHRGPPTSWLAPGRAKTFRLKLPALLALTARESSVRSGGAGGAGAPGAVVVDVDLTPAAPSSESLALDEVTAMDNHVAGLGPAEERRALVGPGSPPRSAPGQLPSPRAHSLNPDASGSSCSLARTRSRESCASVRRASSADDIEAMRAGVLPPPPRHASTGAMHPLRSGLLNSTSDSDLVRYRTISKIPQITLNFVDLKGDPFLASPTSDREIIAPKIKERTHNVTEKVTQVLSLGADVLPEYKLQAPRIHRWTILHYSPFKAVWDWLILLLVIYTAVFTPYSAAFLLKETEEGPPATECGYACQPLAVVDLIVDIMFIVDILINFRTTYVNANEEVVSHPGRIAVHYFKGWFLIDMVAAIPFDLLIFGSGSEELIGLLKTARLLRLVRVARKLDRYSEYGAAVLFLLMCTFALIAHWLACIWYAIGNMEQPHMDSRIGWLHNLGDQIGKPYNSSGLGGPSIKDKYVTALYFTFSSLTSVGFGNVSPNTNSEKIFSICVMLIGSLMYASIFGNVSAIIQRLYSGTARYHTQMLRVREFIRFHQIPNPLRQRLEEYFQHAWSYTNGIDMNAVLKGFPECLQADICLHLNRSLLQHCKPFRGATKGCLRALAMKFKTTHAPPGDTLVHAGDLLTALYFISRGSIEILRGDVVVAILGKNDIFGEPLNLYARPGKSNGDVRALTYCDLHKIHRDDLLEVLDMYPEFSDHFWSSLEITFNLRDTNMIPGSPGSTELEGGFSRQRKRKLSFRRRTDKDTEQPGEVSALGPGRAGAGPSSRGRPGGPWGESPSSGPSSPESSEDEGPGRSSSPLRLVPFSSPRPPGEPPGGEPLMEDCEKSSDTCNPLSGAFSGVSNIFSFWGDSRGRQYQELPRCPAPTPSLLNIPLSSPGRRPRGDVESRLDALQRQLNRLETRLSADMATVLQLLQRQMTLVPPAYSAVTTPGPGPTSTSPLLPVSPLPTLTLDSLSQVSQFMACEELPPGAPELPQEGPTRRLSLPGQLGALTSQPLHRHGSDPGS
Sequence of Cytochrome P450 2C19 (Homo sapiens) (P33261 whole entry, looked up): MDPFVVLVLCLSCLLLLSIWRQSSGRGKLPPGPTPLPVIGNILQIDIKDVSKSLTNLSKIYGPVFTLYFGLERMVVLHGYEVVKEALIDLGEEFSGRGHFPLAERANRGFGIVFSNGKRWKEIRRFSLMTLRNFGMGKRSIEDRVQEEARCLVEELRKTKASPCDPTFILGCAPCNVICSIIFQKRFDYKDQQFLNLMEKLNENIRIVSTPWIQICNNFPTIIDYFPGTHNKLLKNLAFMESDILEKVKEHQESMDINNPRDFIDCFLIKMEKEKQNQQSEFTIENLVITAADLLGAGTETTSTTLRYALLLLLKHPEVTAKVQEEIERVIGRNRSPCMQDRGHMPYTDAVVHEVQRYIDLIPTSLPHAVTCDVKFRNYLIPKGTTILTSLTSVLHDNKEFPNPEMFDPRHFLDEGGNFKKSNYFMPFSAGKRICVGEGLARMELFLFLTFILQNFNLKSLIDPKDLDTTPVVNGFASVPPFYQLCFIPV
Sequence of Cytochrome P450 2D6 (Homo sapiens) (P10635 whole entry, looked up): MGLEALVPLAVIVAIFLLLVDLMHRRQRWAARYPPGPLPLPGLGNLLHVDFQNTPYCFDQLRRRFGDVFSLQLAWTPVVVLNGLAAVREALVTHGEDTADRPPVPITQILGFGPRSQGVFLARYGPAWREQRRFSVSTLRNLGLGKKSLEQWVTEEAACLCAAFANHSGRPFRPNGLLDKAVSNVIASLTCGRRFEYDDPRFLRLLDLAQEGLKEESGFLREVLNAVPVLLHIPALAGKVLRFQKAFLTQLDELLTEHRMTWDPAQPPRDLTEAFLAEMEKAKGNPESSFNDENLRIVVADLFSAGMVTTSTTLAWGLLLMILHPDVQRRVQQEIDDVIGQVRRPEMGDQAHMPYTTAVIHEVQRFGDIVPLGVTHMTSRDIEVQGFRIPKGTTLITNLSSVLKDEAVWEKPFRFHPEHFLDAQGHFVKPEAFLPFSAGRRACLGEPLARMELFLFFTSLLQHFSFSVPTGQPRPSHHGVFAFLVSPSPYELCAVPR
Sequence of Cytochrome P450 2C9 (Homo sapiens) (P11712 whole entry, looked up): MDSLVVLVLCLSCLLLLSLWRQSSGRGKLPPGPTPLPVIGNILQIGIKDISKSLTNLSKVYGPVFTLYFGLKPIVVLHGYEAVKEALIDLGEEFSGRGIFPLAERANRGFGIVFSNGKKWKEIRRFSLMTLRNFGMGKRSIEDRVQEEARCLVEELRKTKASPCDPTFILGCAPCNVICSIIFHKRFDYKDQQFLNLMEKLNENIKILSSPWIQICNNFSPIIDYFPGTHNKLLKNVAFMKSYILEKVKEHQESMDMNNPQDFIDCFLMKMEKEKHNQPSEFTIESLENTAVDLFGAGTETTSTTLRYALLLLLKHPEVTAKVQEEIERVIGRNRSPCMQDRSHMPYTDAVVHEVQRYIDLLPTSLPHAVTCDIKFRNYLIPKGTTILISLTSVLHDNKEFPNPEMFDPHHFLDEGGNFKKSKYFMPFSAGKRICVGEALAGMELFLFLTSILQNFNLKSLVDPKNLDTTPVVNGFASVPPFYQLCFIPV

Regarding `c1ccc2c(c1)OCC(CN1CCCCC1)O2` (stereo not given), the max activation in assay [1] was -3.94%. Moreover, in assay [2], the Potency entry is “inactive”.

As for `Oc1ccc(Cl)c2c1CCC2`, the max activation in assay [1] was 0.0185%. In addition, the Potency result in assay [2] was “inactive”.

For `NC(N)=NCc1cccc(I)c1`, the max activation in [1] is -16.9%. For the same compound, the Potency result in assay [2] is “inactive”.

On to `C(=C\c1ccncc1)/c1ccccc1`, for which the Potency result in assay [2] was “inactive”.

For the compound `CC(=O)Nc1ccc(OC(C)=O)cc1`, the max activation in [1] is -1.35%. For the same compound, the Potency result in assay [2] is “inactive”.

For the compound `N[C@H](CO)C(=O)O`, the max activation in assay [1] was -0.898%. The Potency entry in assay [2] is “inactive”.

On to `O=C1CC[C@@H](C(=O)N[C@H]2C[C@@H]2c2ccccc2)N1`, for which the max activation in [1] is -3.97%. Further, the Potency result in assay [2] was “inactive”.

Turning to `O=C(O)COc1ccc(C(=O)c2cccs2)c(Cl)c1Cl`, the max activation in assay [1] is -1.39% and -4.28%. Further, the Potency result in assay [2] is “inactive”.

Regarding `Cc1ncc(C[n+]2csc(CCOP(=O)(O)O)c2C)c(N)n1`, the max activation in assay [1] was -1.3%. Also, the Potency entry in assay [2] was “inactive”.

For the compound `CSCCC(N)C(=O)O` (stereo not given), the max activation in [1] was -0.631%. The Potency result in assay [2] is “inactive”.

Regarding `CN1CCN(CCCN2c3ccccc3Sc3ccc(C(F)(F)F)cc32)CC1`, the max activation in assay [1] is -11.2%. Moreover, the Potency in [3] is 2.68 µM (active).

Consider `C/C=C/C1=C(C(=O)O)N2C(=O)[C@@H](NC(=O)[C@H](N)c3ccc(O)cc3)[C@H]2SC1`, for which the max activation in [1] was -4.1%. Also, the Potency entry in assay [2] is “inactive”.

Regarding `CC(C)(C)C(=O)OCC(=O)[C@H]1CC[C@H]2[C@@H]3CCC4=CC(=O)CC[C@]4(C)[C@H]3CC[C@]12C`, the max activation in [1] is -6.33%. Besides, in [2], the Potency result is “inactive”.

On to `CC(=O)OCC(=O)[C@@]1(O)CC[C@H]2[C@@H]3CCC4=CC(=O)CC[C@]4(C)C3=CC[C@@]21C`, for which the max activation in [1] was -1.67%. In addition, the Potency result in assay [2] is “inactive”.

With `CN(Cc1ccccc1)Cc1ccccc1`, in assay [1], the max activation is -2.9%. For the same compound, the Potency entry in assay [2] is “inactive”.

Consider `CCCCCCCCCC(=O)NO`, for which, in assay [1], the max activation was -0.53%. Moreover, the Potency entry in assay [2] is “inactive”.

Regarding `CNC(=O)C[C@@H](N)C(=O)N[C@@H](C(=O)N[C@@H]1C(=O)N2[C@@H]1SC(C)(C)[C@@H]2C(=O)O)c1ccc(O)cc1`, the max activation in assay [1] was -2.18%. Further, the Potency entry in assay [2] is “inactive”.

Consider `Nc1cc(Cl)c(NC2=NCCN2)c(Cl)c1`, for which, in [1], the max activation is -1.9%. For the same compound, the Potency entry in assay [2] was “inactive”.

Take `NC(=O)[C@@H]1C[C@]2(NC(=O)NC2=O)c2cc(F)ccc2O1`: the max activation in [1] was -1.76%. The Potency result in [2] was “inactive”.

`CN(C)CCC(O)(c1ccccc1)c1ccccc1Cl` (stereo not given): the max activation in assay [1] was 2.06%. Further, in assay [2], the Potency is 15.8 µM (active).

Regarding `CC(C)[N+]1(C)[C@@H]2CC[C@H]1CC(OC(=O)C(CO)c1ccccc1)C2` (stereo not given in full), the max activation in [1] was -2.6%. Further, in assay [2], the Potency entry is “inactive”.

Regarding `O=C(O)[C@@H]1C[C@H](CP(=O)(O)O)CCN1`, the max activation in assay [1] is -5.85%. Also, the Potency result in assay [2] was “inactive”.

Turning to `CO/N=C(\C(=O)N[C@@H]1C(=O)N2C(C(=O)[O-])=C(C[n+]3cccc4c3CCC4)CS[C@H]12)c1csc(N)n1`, the max activation in [1] is -2.77%. For the same compound, the Potency result in assay [2] was “inactive”.

On to `CC1(C)S[C@@H]2[C@H](NC(=O)[C@H](N)c3ccc(O)cc3)C(=O)N2[C@H]1C(=O)O`, for which, in assay [1], the max activation is -0.49%. In assay [2], the Potency result is “inactive”.

Consider `CCC(NC(C)C)C(O)c1ccc(O)c(O)c1` (stereo not given), for which, in assay [1], the max activation is -0.219%. Moreover, the Potency entry in assay [2] was “inactive”.

For the compound `C[N+](C)(C)CCOP(=O)(O)OP(=O)([O-])OC[C@H]1O[C@@H](n2ccc(N)nc2=O)[C@H](O)[C@@H]1O`, the max activation in assay [1] was -1.05%. The Potency entry in assay [2] is “inactive”.

On to `O=C[C@H](O)[C@@H](O)[C@@H](O)[C@H](O)CO`, for which, in assay [1], the max activation was -2.08%. Also, the Potency entry in assay [2] was “inactive”.

With `CCN(CC)CCOC[C@H]1O[C@@H](O)[C@H](OCCN(CC)CC)[C@@H](O)[C@@H]1O`, the max activation in assay [1] was -3.03%. Also, the Potency result in assay [2] is “inactive”.

For the compound `Cc1ccc(C(C)(C)c2ccc(C)cc2)cc1`, the max activation in assay [1] is -4.5%. For the same compound, the Potency result in [2] is “inactive”.

Take `COc1cccc(-c2ccc(/C=C\CN3CCCCCC3)cc2Cl)c1`: the Potency in assay [4] is 2.51 µM (active); in [5], 44.6 µM (active); in [6] it was 35.4 µM (active); in [7], 56.1 µM (active). Further, the Potency entry in assay [8] is “inactive”.

Turning to `C/C(=C\C(=O)OCCCCCCCCC(=O)O)C[C@@H]1OC[C@H](C[C@@H]2O[C@H]2[C@@H](C)[C@H](C)O)[C@@H](O)[C@H]1O`, the max activation in [1] is -5.5%. Moreover, the Potency result in assay [2] is “inactive”.

Regarding `CC[C@H](C)C(=O)O[C@H]1CCC=C2C=C[C@H](C)[C@H](CC[C@@H]3C[C@@H](O)CC(=O)O3)[C@H]21`, the Potency result in assay [9] and in [2] was “inactive” throughout.

On to `CCOc1cc(CC(=O)N[C@@H](CC(C)C)c2ccccc2N2CCCCC2)ccc1C(=O)O`, for which the max activation in assay [1] is -4.89%. For the same compound, the Potency result in assay [2] is “inactive”.

As for `N=C(N)c1ccc(/C=C/c2ccc(C(=N)N)cc2O)cc1`, the max activation in assay [1] is -1.55%. For the same compound, the Potency result in [2] was “inactive”.
